Records with an inconclusive call do not appear. Active and inactive are the calls of the source. Rule for the calls, unless noted: active = hit-call score of the fitted dose curve at least 0.9, where 1 is the maximum; inconclusive = response in the unintended direction; inactive = score below 0.9.
Legend:
[1] = STM_H9_OrnithineISnorm_perc: Stemina devTOX quickPredict H9 human embryonic stem cell (hESC)-based Assay for Ornithine (ORN) Metabolite Biomarker, Normalized (AID 2283712; active = hit-call score of the fitted dose curve at least 0.9, where 1 is the maximum; inactive = score below 0.9;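 note: ornithine released into spent medium during last day measured by mass spectrometry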)
Method in brief: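 UPLC-HRMS readout: endogenous ornithine EIC area / 13C-ORN internal standard, then % of 0.1% DMSO median. H9 hESCs (pluripotent), 72h exposure, re-dosed with fresh media q24h; last 24-h spent media, deproteinized in 40% acetonitrile.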

[2] = STM_H9_CystineISnorm_perc: Stemina devTOX quickPredict H9 human embryonic stem cell (hESC)-based Assay for Cystine (CYSS) Metabolite Biomarker, Normalized (AID 2283713; active = hit-call score of the fitted dose curve at least 0.9, where 1 is the maximum; inactive = score below 0.9)
Method in brief: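 UPLC-HRMS read-out: endogenous cystine peak area in spent medium, normalized to isotope-labeled internal standard and to median of 0.1% DMSO controls. Pluripotent H9 cells, 72h exposure, daily medium/compound replenishment; medium from last 24h sampled.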

[3] = CEETOX_H295R_MTT_cell_viability: Viability Assessment in the CeeTox HT-H295R MTT Assay (AID 2283718; active = hit-call score of the fitted dose curve at least 0.9, where 1 is the maximum; inactive = score below 0.9;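 for AC50: curve fitted both ways so AC50 may mark viability loss or gain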)
Method in brief: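 H295R cells prestimulated 48 h with 10 uM forskolin, then exposed 48 h to test chemical (0.1% DMSO final). Viability by MTT (0.5 mg/ml, 4 h, 37 C), absorbance 570/650 nm; percent change versus DMSO, bidirectional fit.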

[4] = Tanguay_ZF_120hpf_ActivityScore_legacy: (Legacy) Oregon State University Tanguay Lab 120 Hour Post-fertilization zebrafish Assay Score for Activity (AID 2283742);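 for AC50: dechorionated Tropical 5D wild-type zebrafish embryos held singly per well; static exposure from 6 hpf until 120 hpf at 28 °C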
Method in brief: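 In this whole-embryo screen, dechorionated zebrafish were exposed from 6 hpf until 120 hpf at 28C under a 0.64% DMSO vehicle. Developmental malformations and death were recorded by brightfield microscopy as binary endpoints.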

[5] = STM_H9_OrnCyssISnorm_ratio: Stemina devTOX quickPredict H9 human embryonic stem cell (hESC)-based Assay for Ornithine (ORN):Cystine (CYSS) Ratio (AID 2283714)
Method in brief: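 H9 hESC, 72h, q24h re-dose; last-day media → acetonitrile deproteinization → UPLC-HRMS. ORN:CYSS ratio from isotope-normalized EIC areas, vs 0.1% DMSO; MTX references on each plate.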

[6] = biological target: Luciferin 4-monooxygenase (Photinus pyralis) (UniProt P08659); assay: CCTE_Simmons_QuantiLum_inhib_2: CCTE's Firefly Luciferase Inhibition Assay, Simmons Lab (AID 2283767)
Sequence of Luciferin 4-monooxygenase (Photinus pyralis) (P08659 whole entry, looked up): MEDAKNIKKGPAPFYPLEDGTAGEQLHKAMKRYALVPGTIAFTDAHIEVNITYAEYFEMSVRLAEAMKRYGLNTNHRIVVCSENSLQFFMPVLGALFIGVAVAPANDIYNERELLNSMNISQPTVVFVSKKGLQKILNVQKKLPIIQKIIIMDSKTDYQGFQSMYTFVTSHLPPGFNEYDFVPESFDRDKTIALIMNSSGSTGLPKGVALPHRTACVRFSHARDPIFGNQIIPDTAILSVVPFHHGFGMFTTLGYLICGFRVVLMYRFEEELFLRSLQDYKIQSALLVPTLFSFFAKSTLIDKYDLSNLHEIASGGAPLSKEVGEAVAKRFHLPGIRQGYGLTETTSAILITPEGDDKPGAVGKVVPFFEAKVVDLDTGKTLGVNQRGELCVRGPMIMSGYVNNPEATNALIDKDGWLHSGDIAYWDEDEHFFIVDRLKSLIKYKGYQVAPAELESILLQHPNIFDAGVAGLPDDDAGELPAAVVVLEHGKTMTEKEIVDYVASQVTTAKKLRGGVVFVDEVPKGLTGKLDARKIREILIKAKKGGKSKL
Method in brief: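 Cell-free QuantiLum luciferase, 5 ng/well; compounds 5 nM–87.5 uM final, 8 conc, 0.5% DMSO; 30 min, 37C, dark. Detection reagent (150 uM D-luciferin, 147 uM dATP, CoA, DTT, pH 7.8 final) injected per well, kinetic luminescence. Triplicate biological replicates.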

[7] = read-out: Broad substrate specificity ATP-binding cassette transporter ABCG2 (Homo sapiens) (UniProt Q9UNQ0); assay: CLD_ABCG2_48hr: CellzDirect (CLD) Gene Expression Assay for ABC Transporter (ABCG2) at 48 hours (AID 2283704)
Method in brief: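 ABCG2 transcript measured at 48 h by quantitative nuclease protection (chemiluminescent) and fitted for increase relative to 0.2% DMSO. Hepatocyte cultures from separate donors got fresh compound daily over two days; morphology annotated cytotoxicity.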

[8] = read-out: xenobiotic metabolism (CYP1A1), CYP1A1 (gene 1543); assay: CLD_CYP1A1_48hr: CellzDirect (CLD) Gene Expression Assay for xenobiotic metabolism (CYP1A1) at 48 hours (AID 2283705)
Method in brief: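 CYP1A1 transcript measured by quantitative nuclease protection (chemiluminescent) 48 h after two daily treatments of human hepatocyte cultures, versus 0.2% DMSO. Morphology-based cytotoxicity flags accompany data; two donor preparations used.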

[9] = read-out: Glyceraldehyde-3-phosphate dehydrogenase (Homo sapiens) (UniProt P04406); assay: CLD_GAPDH_48hr: CellzDirect (CLD) Gene Expression Assay for Baseline Control (Glyceraldehyde 3-phosphate dehydrogenase) at 48 hours (AID 2283706);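 note: active means higher GAPDH mRNA than DMSO vehicle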
Method in brief: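 GAPDH baseline-control readout: qNPA chemiluminescent mRNA quantitation in human liver primary cells 48 h after daily dosing on two consecutive days, vehicle 0.2% DMSO; gain of signal fitted against DMSO, cytotoxicity flagged by phase-contrast morphology.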

[10] = read-out: alkyl and aryl transferase (GSTA2), GSTA2 (gene 2939); assay: CLD_GSTA2_48hr: CellzDirect (CLD) Gene Expression Assay for alkyl and aryl transferase (GSTA2) at 48 hours (AID 2283708);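 note: active means mRNA induction above DMSO vehicle baseline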
Method in brief: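 GSTA2 mRNA quantified by qNPA chemiluminescence in human primary hepatocyte lysates after 48 h of daily fresh chemical dosing. Increases fitted against 0.2% DMSO vehicle baseline; cytotoxicity from morphology annotated yes/no.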

[11] = read-out: glucuronosyltransferase (UGT1A1), UGT1A1 (gene 54658); assay: CLD_UGT1A1_48hr: CellzDirect (CLD) Gene Expression Assay for glucuronosyltransferase (UGT1A1) at 48 hours (AID 2283709);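 note: actives increase expression relative to DMSO so potency refers to induction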
Method in brief: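 Quantitative nuclease protection assay (chemiluminescent) for UGT1A1 mRNA at 48 h in human hepatocyte cultures from two donors, redosed daily with fresh solutions. Induction fitted relative to 0.2% DMSO; phase-contrast morphology annotated cytotoxicity.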

[12] = read-out: sulfotransferase (SULT2A), SULT2A1 (gene 6822); assay: CLD_SULT2A_48hr: CellzDirect (CLD) Gene Expression Assay for sulfotransferase (SULT2A) at 48 hours (AID 2283710);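 note: hits raise SULT2A1 transcript above the 0.2% DMSO vehicle baseline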
Method in brief: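 SULT2A1 transcript measured by qNPA chemiluminescence in human primary hepatocyte cultures after 48 h, with fresh dosing solutions on two consecutive days; gain-of-signal fitting against 0.2% DMSO vehicle; cytotoxicity annotated from phase-contrast morphology.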

[13] = ArunA_CellTiter_hNC: Viability Assessment in the ArunA Biomedical's Oris Neural Crest (hNC) Cell Migration Assay (AID 2283752)
Method in brief: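 hNC cells (H9 ESC-derived), 60,000/well, Matrigel, LIF + bFGF medium; 16 h 37C attachment; 72 h compound in test medium; CellTiter Aqueous One read-out; loss-of-signal vs DMSO baseline.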

[14] = ArunA_CellTiter_hNP: Viability Assessment in the ArunA Biomedical's Oris Neural Crest (hNC) Cell Migration Assay (AID 2283753)
Method in brief: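 Viability read with CellTiter 96 Aqueous One after 72 h chemical exposure of human hNP1 neuroprogenitors, which were plated on Matrigel in LIF/bFGF medium 16 h beforehand. Endpoint fitted in positive direction relative to DMSO.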

[15] = ArunA_Migration_hNP: ArunA Biomedical's Oris Neuroprogenitor (hNP) Cell Migration Assay (AID 2283754)
Method in brief: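 Readout is calcein-AM fluorescence (ex494/em517) of cells migrating into the detection zone, relative to DMSO. hNP1 cells (H9-derived) grown on Matrigel behind stoppers 16 h, then stoppers pulled and chemical applied 72 h; cytochalasin D as control.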

[16] = ArunA_Migration_hNC: ArunA Biomedical's Oris Neural Crest (hNC) Cell Migration Assay (AID 2283755)
Method in brief: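 Calcein-AM fluorescence (ex494 nm/em 517 nm) in the stopper-defined detection zone quantifies migration of hNC cells after 72 h chemical exposure; 60,000 cells/well plated on Matrigel with LIF and bFGF, 16 h pre-incubation. DMSO baseline.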

[17] = tested on: chicken Androgen Receptor (AR), gene 422165; assay: ATG_chAR_XSP1: Attagene TRANS-FACTORIAL Multi-Species (XSP1) HepG2 Assay for chicken Androgen Receptor (AR) (AID 2283768)
Method in brief: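 Reporter mRNA read by RT-PCR with fluorescent labelling and capillary electrophoresis 24 h after chemical dosing of transiently transfected HepG2 cells. Chicken AR-Gal4 chimera, partially stimulated with 3 nM 6-alpha-fluorotestosterone; activity fitted upward relative to DMSO.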

Sequence of Glyceraldehyde-3-phosphate dehydrogenase (Homo sapiens) (P04406 whole entry, looked up): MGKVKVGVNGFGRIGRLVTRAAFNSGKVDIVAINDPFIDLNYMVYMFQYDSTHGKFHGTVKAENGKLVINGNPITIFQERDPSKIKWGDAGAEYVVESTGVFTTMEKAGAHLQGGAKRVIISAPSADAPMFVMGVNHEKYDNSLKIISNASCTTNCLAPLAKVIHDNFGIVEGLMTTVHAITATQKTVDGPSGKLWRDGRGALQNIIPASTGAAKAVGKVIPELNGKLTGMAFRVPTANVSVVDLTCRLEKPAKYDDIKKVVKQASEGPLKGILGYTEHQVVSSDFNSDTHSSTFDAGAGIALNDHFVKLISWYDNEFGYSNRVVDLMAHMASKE
Sequence of Broad substrate specificity ATP-binding cassette transporter ABCG2 (Homo sapiens) (Q9UNQ0 whole entry, looked up): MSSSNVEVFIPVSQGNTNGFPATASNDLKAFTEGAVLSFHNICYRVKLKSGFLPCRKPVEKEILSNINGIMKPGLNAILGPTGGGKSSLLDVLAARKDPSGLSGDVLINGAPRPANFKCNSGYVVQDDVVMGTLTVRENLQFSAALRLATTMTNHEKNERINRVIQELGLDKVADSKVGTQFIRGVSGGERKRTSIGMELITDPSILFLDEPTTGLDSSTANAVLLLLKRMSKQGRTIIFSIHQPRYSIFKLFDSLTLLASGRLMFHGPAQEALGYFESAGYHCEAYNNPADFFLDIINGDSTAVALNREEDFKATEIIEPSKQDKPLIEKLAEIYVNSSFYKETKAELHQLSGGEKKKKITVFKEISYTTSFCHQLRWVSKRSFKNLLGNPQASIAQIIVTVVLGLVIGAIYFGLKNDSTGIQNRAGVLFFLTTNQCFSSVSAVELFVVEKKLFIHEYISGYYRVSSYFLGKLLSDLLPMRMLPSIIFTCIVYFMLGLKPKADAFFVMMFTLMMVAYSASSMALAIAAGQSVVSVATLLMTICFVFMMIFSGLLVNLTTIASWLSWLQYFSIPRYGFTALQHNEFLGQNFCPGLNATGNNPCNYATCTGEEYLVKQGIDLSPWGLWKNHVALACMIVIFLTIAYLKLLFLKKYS

## CCOCCOC(C)=O
[1]
  outcome: inactive
[2]
  outcome: inactive
[3]
  outcome: inactive
[4]
  outcome: inactive

## ClC1=C(Cl)[C@]2(Cl)[C@@H]3[C@H]4C[C@H]([C@@H]5O[C@H]45)[C@@H]3[C@@]1(Cl)C2(Cl)Cl
[1]
  AC50: 60.9 µM (active)
[2]
  AC50: 78.7 µM (active)
[5]
  AC50: 72.4 µM (active)
[3]
  AC50: 4.96 µM (active)

## ClC1=C(Cl)[C@]2(Cl)[C@@H]3[C@@H]4C[C@@H]([C@H]5O[C@@H]45)[C@@H]3[C@@]1(Cl)C2(Cl)Cl
[1]
  outcome: inactive
[2]
  outcome: inactive
[4]
  outcome: inactive

## CCCCCCCCOC(=O)c1ccccc1C(=O)OCCCCCCCC
[1]
  outcome: inactive
[2]
  outcome: inactive
[5]
  outcome: inactive
[3]
  outcome: inactive
[4]
  outcome: inactive
[6]
  outcome: inactive

## Cc1ccccc1CO[C@@H]1C[C@@]2(C(C)C)CC[C@]1(C)O2
[7]
  outcome: inactive
[8]
  outcome: inactive
[9]
  outcome: inactive
[10]
  outcome: inactive
[11]
  AC50: 7.69 µM (active)
[12]
  outcome: inactive
[3]
  outcome: inactive
[4]
  outcome: inactive
[6]
  outcome: inactive

## C=CC(=O)NCNC(=O)C=C
[1]
  AC50: 65.6 µM (active)
[2]
  AC50: 81.3 µM (active)
[5]
  AC50: 73.2 µM (active)
[4]
  outcome: inactive

## Sc1ccccc1
[5]
  outcome: inactive
[6]
  outcome: inactive

## Oc1ccc(C(c2ccc(O)cc2)(C(F)(F)F)C(F)(F)F)cc1
[1]
  outcome: inactive
[2]
  outcome: inactive
[4]
  AC50: 45 µM (active)
[13]
  AC50: 9.41 µM (active)
[14]
  AC50: 12.2 µM (active)
[15]
  AC50: 24.6 µM (active)
[16]
  AC50: 9.68 µM (active)
[6]
  outcome: inactive
[17]
  outcome: inactive

## CCNc1nc(NC(C)C)nc(SC)n1
[7]
  outcome: inactive
[8]
  AC50: 9.24 µM (active)
[9]
  outcome: inactive
[10]
  AC50: 8.73 µM (active)
[11]
  outcome: inactive
[12]
  outcome: inactive
[1]
  outcome: inactive
[2]
  AC50: 34.3 µM (active)
[5]
  AC50: 33.3 µM (active)
[3]
  outcome: inactive
[4]
  AC50: 76.9 µM (active)

## NS(=O)(=O)C(F)(F)C(F)(F)C(F)(F)C(F)(F)C(F)(F)C(F)(F)C(F)(F)C(F)(F)F
[3]
  outcome: inactive
[4]
  AC50: 38 µM (active)

## Cc1cc(-c2ccc(N)c(C)c2)ccc1N
[3]
  outcome: inactive
[4]
  outcome: inactive

## Cc1cc(O)ccc1Cl
[1]
  outcome: inactive
[2]
  outcome: inactive
[5]
  outcome: inactive
[3]
  outcome: inactive
[4]
  outcome: inactive

## Nc1ccc(-c2ccc(N)cc2)cc1
[3]
  outcome: inactive
[4]
  outcome: inactive

## CCC(=O)O[C@H]1CC[C@H]2[C@@H]3CCC4=CC(=O)CC[C@]4(C)[C@H]3CC[C@]12C
[1]
  AC50: 29.5 µM (active)
[2]
  AC50: 20.6 µM (active)
[5]
  AC50: 28.6 µM (active)
[3]
  AC50: 82 µM (active)
[4]
  outcome: inactive
[6]
  outcome: inactive

## Clc1ccc(C(Cl)(Cl)Cl)cc1
[1]
  AC50: 94.7 µM (active)
[2]
  AC50: 77.8 µM (active)
[5]
  AC50: 86.5 µM (active)
[4]
  outcome: inactive
[6]
  outcome: inactive
